CtBP-E1A blk: blocks the CtBP interaction with E1A; 0.49% of 340,000 active; AlphaScreen GST-E1A/His-CtBP binding, 1536-well; active compounds read low; activity change, % (test concentration not listed); in the data active = activity change below about -65%; inconclusive = mostly about -30% to -63%; also: % is scaled to controls: 0 for no effect and ±100 for the full control effect
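AlphaScreen with 125 nM GST-E1A and 125 nM His-CtBP (5X stocks) in Tris pH 8.0, 300 mM NaCl, BSA, Tween 20, TCEP. Compounds preincubated 2 h at 37 deg C, then glutathione donor/nickel acceptor beads added for 1 h at 37 deg C in dark.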
G9a inh: blocks human histone lysine methyltransferase G9a. G9a H3K9 monomethylation, AlphaScreen, 2 h. 8.8% of 350,000 active. Potency, µM (doses to about 102 µM), for the others: at the highest dose activity, negative = inhibition, actives largely listed as inhibitors. Q96KQ7; also: potency is read from the fitted curve at half-maximal effect; % is scaled to controls: 0 for no effect and ±100 for the full control effect; nearly all actives have a fitted effect of over 75% in size
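G9a (20 nM) preincubated 15 min RT with compounds, then 500 nM biotinylated H3K9 peptide and 20 uM SAM added; 2 h RT reaction. Monomethyl-H3K9 product detected by AlphaScreen with anti-H3K9me1 antibody, streptavidin donor and anti-rabbit IgG acceptor beads.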
BAZ2B block: inhibitors of human BAZ2B bromodomain; AlphaScreen BAZ2B-H3K14Ac peptide displacement; Potency, µM (highest dose often 114 µM), without a hit: top-dose activity change, negative = inhibition, hits mostly inhibitors; 4.4% of 360,000 active; AID 504333; also: potency is read from the fitted curve at half-maximal effect; % is scaled to controls: 0 for no effect and ±100 for the full control effect; nearly all actives have a fitted effect of over 60% in size
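Protein-peptide AlphaScreen: BAZ2B 50 nM, b-H3K14Ac 50 nM, 1x PBS pH 7.4 + 0.01% Tween-20. Preincubation 30 min RT; cpd 30 min RT (top 110 uM); beads 20 min RT, light-protected.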
Six1-Eya2 blk: Six1/Eya2 interaction inhibition. AlphaScreen GST-Six1/His-Eya2 binding, biochemical; active compounds read low. activity change, % (no concentration beside the values). 0.56% of 360,000 active. AID 651725; in the data active = activity change below about -65%; inconclusive = mostly about -30% to -63%; also: % is scaled to controls: 0 for no effect and ±100 for the full control effect
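Homogeneous AlphaScreen proximity assay pairing GST-Six1 with His-tagged Eya2 (added as 5X mix: 250 nM and 500 nM) in 50 mM Tris pH 8.0, 300 mM NaCl, 1 mM TCEP. Glutathione donor and nickel acceptor beads; 1 h, 37 °C, dark.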
JMJD2A Tudor: JMJD2A Tudor domain (human) inhibition; AID 504339; O75164; Potency, µM (doses to about 114 µM), without a hit: at the highest dose activity change, negative = inhibition, most hits filed as inhibitors; 4.4% of 390,000 active; AlphaScreen JMJD2A-Tudor / H3K4me3 peptide binding; also: potency is read from the fitted curve at half-maximal effect; % is scaled to controls: 0 for no effect and ±100 for the full control effect; nearly all actives have a fitted effect of over 50% in size
HP1b binding inh: inhibitors of HP1-beta chromodomain binding to methylated histone tails; P83916; 0.56% of 390,000 active; AlphaScreen HP1-beta / biotin-H3K9me3 peptide binding; Potency, µM (highest dose often 114 µM), inactives show at the highest dose activity change, negative = inhibition, usual class: inhibitors; AID 540317; also: potency is read from the fitted curve at half-maximal effect; nearly all actives have a fitted effect of over 70% in size
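HP1-beta protein (50 nM final) preincubated 30 min at room temperature with biotinylated H3(1-18)K9me3 peptide (50 nM) in PBS pH 7.4, 0.01% Tween-20, then compound added for 30 min. AlphaScreen streptavidin donor/nickel chelate acceptor beads (10 ug/mL final), 30 min dark, luminescence read.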
Active calls of the source: *; ? = inconclusive; . = not tested or not shown; [ ] = dose if it differs, or a comment. Shown are actives, neighbours in structure and some others; about 10% of the full set was active somewhere. Unless noted, calls follow the shape of the dose curve; as a rule, active = well fitted inhibition curve with a large enough effect; inconclusive = small, poorly fitted or top-dose-only effect; inactive = no such curve, though single readings can be large or run the other way.

SMILES	CtBP-E1A blk	G9a inh	BAZ2B block	Six1-Eya2 blk	JMJD2A Tudor	HP1b binding inh
CN(C)C(=O)COc1ccc(S(=O)(=O)c2ccc(OCC(=O)N(C)C)cc2)cc1	1	50µM*	-2%	6	-11%	38%
CNc1ncnc2sc(-c3ccccc3)cc12	18	-3%	11%	0	-5%	32%
Cc1ccc(NC(=O)C(=O)c2cc(C)n(-c3ccc(F)cc3)c2C)cc1C	.	-33%[59 µM]	?	.	-22%	-11%
CCOc1ccc(=O)n(-c2ccccc2)n1	7	38%[59 µM]	0%	-1	-8%[11.4 µM]	-13%
C=CCn1c(SCC(C)=O)nc2scc(-c3ccco3)c2c1=O	3	7.9µM*	45µM*	-5	50µM*	?
COC(=O)c1ccc[n+](CCc2c[nH]c3ccccc23)c1	7	.	.	2	-19%	16%
COCCn1c(SCC(=O)N2CCCCC2)nc2ccccc2c1=O	4	?	-34%	1	-12%	23%
COC(=O)[C@@]12CCCN1[C@H](c1ccc(-c3ccc(Cl)c(Cl)c3)cc1)[C@H]1C(=O)N(C)C(=O)[C@H]12	-1	-1%[2.33 µM]	?	-4	?	96%
Cc1cccc(N2CCN(C(=O)c3ccc4c(c3)c(C)c(C)n4C)CC2C)c1 (centres undefined)	?	45µM*	22µM*	?	28µM*	40µM*
CN1C(=S)N(c2cccnc2)C(=O)/C1=C\c1ccc(N(C)C)cc1	-12	?	11µM*	-20	?	-29%
Oc1ccc(-c2csc(Nc3ncccn3)n2)c(O)c1	-1	-8%	.	-7	3%	51%
Cn1ccnc1Sc1ccccc1[N+](=O)[O-]	8	?	2%	0	-1%	40%
NC(=O)c1sc2nnc(-c3ccccc3)c(-c3ccccc3)c2c1N	-9	-24%	-2%	1	-13%	26%
Clc1ccc(-c2csc(=Nc3cccnc3)n2CCCn2ccnc2)cc1Cl	-12	11µM*	11µM*	-24	40µM*	?
O=C(Nc1ccccc1C(=O)OCc1cc(=O)n2nc(C3CC3)sc2n1)c1cccc(Cl)c1	.	14%[59 µM]	-9%	.	-8%	4%
C(=N\N1CCN(Cc2cccc3ccccc23)CC1)/c1cccnc1	-4	50µM*	40µM*	-4	45µM*	-42%
COc1c(/C=N/NC(=O)c2ccccc2O)c(CCN(C)C(C)=O)cc2c1OCO2	-12	42%[59 µM]	-9%	-9	0%	21%
N#Cc1c2n(c3c(=S)nc[nH]c13)CCCCC2	1	.	-32%	-6	35µM*	-12%
CCCn1nc(C(=O)Oc2ccc3c(C)cc(=O)oc3c2)c2ccccc2c1=O	2	14µM*	-3%	0	-10%	32%
COc1ccc(N/C=C/C(=O)C(F)(F)F)cc1	-5	3%[59 µM]	-4%	11	-1%	37%
Cc1cc(C(=O)N/N=C/c2cc(N=Nc3ccccc3)ccc2O)n[nH]1	-1	50µM*	-32%	-90*	?	5%
CN(C)CCCN(C(=O)c1ccc(S(=O)(=O)N2CCCCCC2)cc1)c1nc2cc3c(cc2s1)OCO3	-14	.	.	-24	.	.
CCOC(=O)Nc1sc(C)c(C)c1C(N)=O	-1	40µM*	11%	0	1%	32%
COC(=O)c1ccc(N2C(=O)CC(Sc3n[nH]c(C)n3)C2=O)cc1 (centres undefined)	0	2µM*	0%	-3	-3%[11.4 µM]	0%
O=C(NCc1ccccn1)c1cc(-c2ccc(-c3ccccc3)cc2)nc2ccccc12	.	3.2µM*	?	-16	?	8%
SMILES	CtBP-E1A blk	G9a inh	BAZ2B block	Six1-Eya2 blk	JMJD2A Tudor	HP1b binding inh
CN(C)c1ccc(CC(=O)N2CCCC(c3cc(C(=O)Nc4ccc5c(c4)OCO5)no3)C2)cc1 (centres undefined)	-27	.	.	?	.	.
C=C1CCC[C@]2(C)C[C@H]3OC(=O)C(CNCCN(CC)CC)[C@H]3CC12 (some centres undefined)	-2	27%[0.501 µM]	25µM*	6	1.8µM*	?
CCOC(=O)c1cnc(-n2nc(C)cc2C)nc1N(C)C	?	?	-3%	-20	51%	?
N#C/C(=C\c1ccc(O)c(O)c1)C(=O)NCCc1ccccc1	-21	9.5µM*	11µM*	-17	?	?
O=c1cccc2n1Cc1cc3ccccc3nc1-2	?	45µM*	-27%	-7	-9%	22%
c1ccc(Cc2nnc3sc(-c4cccs4)nn23)cc1	-5	2.2µM*	11%	-1	-16%	-28%
CCCCc1ccc(-n2nc3cc(C)c(NC(=O)Cc4ccccc4)cc3n2)cc1	.	1.4µM*	?	.	50µM*	10%
N#Cc1ccsc1NC(=O)c1ccc2ncsc2c1	2	.	.	-16	.	.
Cc1ccc(Cn2c(=O)n(CCc3ccccc3)c(=O)c3c(C)c(C)sc32)cc1	.	-6%[59 µM]	-13%	.	2%	19%
Cc1ccc(C(=O)O)cc1NC(=S)NC(=O)c1ccc(-c2ccccc2)cc1	-1	14µM*	-32%	-3	?	?
CCOC(=O)c1c(C)[nH]c(C)c1S(=O)(=O)NCC(=O)Nc1ccc(C)cc1C	.	4%[59 µM]	-10%	.	-19%	8%
Cc1cccc(OCCn2c(-c3ccc(Cl)cc3)nc3ccccc3c2=O)c1	.	-33%[59 µM]	14%	.	3%	30%
Cc1ccc(C(=O)CNc2cccc([N+](=O)[O-])c2)cc1	6	?	0%	1	-5%	47%
CCOC(=O)c1ccc(-c2ccc(/C=N/NC(=O)CN(c3cccc(C)c3)S(C)(=O)=O)o2)cc1	2	7.9µM*	-35%	-6	-19%	26%
CCN(CC)S(=O)(=O)c1ccc2c(c1)nc(SCC(=O)N(C)C1CCS(=O)(=O)C1)n2CC (centres undefined)	4	?	-21%	2	-16%	-2%
O=C(O)COc1ccccc1C(Nc1ccccn1)c1cc(Cl)c2cccnc2c1O (centres undefined)	-85*	7.9µM*	40µM*	?	79µM*	?
COc1ccc(-c2ccc(N(C)C)cc2)cc1[C@H]1[C@@H]2C=CCC[C@@]2(C)C(=O)N1Cc1ccccc1	?	?	7.9µM*	?	14µM*	?
Cc1nnc(NC(=O)CSCc2cc(=O)c3ccccc3[nH]2)s1	.	5%[12.7 µM]	-20%	.	-24%	20%[57 µM]
CCOc1nc(NCc2ccco2)nc(Nc2ccccc2F)n1	0	-5%[59 µM]	2%	-1	-4%	32%

Screening results as filed in PubChem.
